{"source": "PubChem BioAssay AID2130", "about": "(The Scripps Research Institute Molecular Screening Center, 2009)", "note": "Among all 320,000 compounds or so, about 1,700 (0.53%) were called active. Only a selection was taken, and actives are over-represented in it overall. Values without a mark were called inactive.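 The calls were made as follows: active = inhibition above the campaign mean of all compounds plus 3 SD (cut at about 26% in these data); inactive = the rest.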"}
{"target": "Protein phosphatase methylesterase 1 (Homo sapiens) (UniProt Q9Y570)", "sequence (Q9Y570 whole entry, looked up)": "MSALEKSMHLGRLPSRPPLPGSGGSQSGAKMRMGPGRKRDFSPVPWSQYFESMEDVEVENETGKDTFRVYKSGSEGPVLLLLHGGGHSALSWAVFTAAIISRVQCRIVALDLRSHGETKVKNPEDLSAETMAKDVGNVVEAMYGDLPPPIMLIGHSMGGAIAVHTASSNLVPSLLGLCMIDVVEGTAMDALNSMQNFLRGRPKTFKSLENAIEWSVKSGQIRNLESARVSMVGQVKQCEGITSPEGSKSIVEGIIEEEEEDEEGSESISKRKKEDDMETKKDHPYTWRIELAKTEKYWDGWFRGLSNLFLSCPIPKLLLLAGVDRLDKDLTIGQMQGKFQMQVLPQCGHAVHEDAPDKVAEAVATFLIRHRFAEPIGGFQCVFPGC", "test": "PME-1 inhibitors via competitive probe labeling, primary screen, biochemical, fluorescence polarization, FP-Rh probe, HTS (AID 2130);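 also: competitive labeling of PME-1 active site by serine hydrolase directed probe; 0% = PME-1 with DMSO and 100% = wells lacking PME-1 enzyme; inhibitors block probe labeling so polarization falls and inhibition rises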", "conditions": "recombinant PME-1, FP-Rh probe fluorescence polarization; at 5.9 µM; stronger effect = higher value"}
{"smiles": "O=c1c2ccccc2nc(N/N=C/c2ccccc2)n1O", "inhibition": "-3.42%"}
{"smiles": "CCOc1ccc2nc(NC(=O)CSc3nc4c(c(=O)n(C)c(=O)n4C)n3CC)sc2c1", "inhibition": "1.27%"}
{"smiles": "COC/C=C/C1=CC2=CC(=O)C(C)(OC(=O)CCC(=O)OC)C(=O)C2=CO1", "note": "(stereo not drawn)", "inhibition": "-1.35%"}
{"smiles": "COc1ccccc1C(=O)NC(CCSC)C(=O)NNC(=O)c1ccccc1C", "note": "(stereo not drawn)", "inhibition": "-6.59%"}
{"smiles": "CS(=O)(=O)N(CC(=O)Nc1ccc(F)cc1F)c1cccc([N+](=O)[O-])c1", "inhibition": "-2.56%"}
{"smiles": "COc1ccc2nc(Nc3nc4cc5c(cc4s3)OCCO5)sc2c1", "inhibition": "92.8% (active)"}
{"smiles": "CCOc1ccc2nc(Nc3nc4ccc(NC(C)=O)cc4s3)sc2c1", "inhibition": "50.7% (active)"}
{"smiles": "Cc1ccccc1CCN(CC(=O)NC1CCCCC1)C(=O)c1csnn1", "inhibition": "3.53%"}
{"smiles": "Clc1ccc(Nc2nc(-c3cccs3)cs2)nc1", "inhibition": "14.9%"}
{"smiles": "CCCCN1C(N)=NC[C@@H]1CC1CCCCC1", "inhibition": "-2.94%"}
{"smiles": "CCOc1cc(C(=O)Nc2c(C)ccc3nsnc23)cc(OCC)c1OCC", "inhibition": "-3.07%"}
{"smiles": "CCc1nnc(NC(=O)CSc2nc(SC)ns2)s1", "inhibition": "-0.14%"}
{"smiles": "COc1cccc(C2Nc3cccc4cccc(c34)N2)c1", "inhibition": "14.7%"}
{"smiles": "O=c1nc(N2CCOCC2)nc2n1CCO2", "inhibition": "0.45%"}
{"smiles": "Cc1cc(OC(=O)c2ccc(OC(C)C)cc2)c([N+](=O)[O-])c(=O)[nH]1", "inhibition": "-4.45%"}
{"smiles": "COc1cccc(N2C(=O)CC(N3CCc4ccccc4C3)C2=O)c1", "note": "(stereo not drawn)", "inhibition": "1.67%"}
{"smiles": "Cc1c(C(=O)N2CCCC2)c(S(=O)(=O)NCC(C)c2ccccc2)c(C)n1C", "note": "(stereo not drawn)", "inhibition": "4.76%"}
{"smiles": "Cc1ccc(C2Nc3cccc4cccc(c34)N2)cc1", "inhibition": "1.72%"}
{"smiles": "COc1ccccc1C1C(C(N)=O)=C(C)Nc2nc(CCCO)nn21", "note": "(stereo not drawn)", "inhibition": "-0.55%"}
{"smiles": "COc1ccc(CCNC(=O)/C(C#N)=C2\\N=C(NC(=O)c3cccs3)c3ccccc32)cc1", "inhibition": "28.2% (active)"}
{"smiles": "O=C(CCc1nnc2ccc(NCCCN3CCCC3=O)nn12)NCc1ccccc1Cl", "inhibition": "-0.36%"}
{"smiles": "COc1ccccc1-c1sc2ccccc2c1-c1ccc(C(C)=O)cc1", "inhibition": "33.6% (active)"}
{"smiles": "CC(=O)Nc1nc(C)c(-c2csc(Nc3ccc(S(N)(=O)=O)cc3)n2)s1", "inhibition": "-2.64%"}
{"smiles": "O=c1[nH]c2cccnc2n1-c1ccc([N+](=O)[O-])cc1", "inhibition": "5.31%"}
{"smiles": "O=C(N/N=C/c1cccnc1)c1cc2ccccc2cc1O", "inhibition": "12.5%"}
{"smiles": "Cc1ccc(-c2ccnc3[nH]n(-c4ccccc4)c(=O)c23)cc1", "inhibition": "-2.99%"}
{"smiles": "COc1ccc(NC(=O)[C@H](NC(=O)[C@@H]2Cc3ccccc3CN2)c2ccccc2)cc1", "inhibition": "-3.82%"}
{"smiles": "Cc1[nH]c2c(C(=O)N3CCCC(CCC(=O)NCc4ccccc4F)C3)cccc2c1C", "note": "(stereo not drawn)", "inhibition": "28.6% (active)"}
{"smiles": "CC(=O)N1CC[n+]2c(-c3ccc([N+](=O)[O-])cc3)csc21", "inhibition": "-1.65%"}
{"smiles": "O=C(CN1C(=O)NC2(CCCCC2)C1=O)NCCc1c[nH]c2ccccc12", "inhibition": "1.73%"}
{"smiles": "C=CCn1cc(-c2cccc(C(F)(F)F)c2)cc(C#N)c1=O", "inhibition": "1.51%"}
{"smiles": "CCc1cccc(CC)c1NC(=O)COc1ccccc1C(=O)c1cc(C#N)c(=O)n(C2CCCCC2)c1", "inhibition": "26.5% (active)"}
{"smiles": "CC(=O)c1ccc(OCC(O)CN2CCN(S(=O)(=O)c3cccc(Br)c3)CC2)cc1", "note": "(stereo not drawn)", "inhibition": "7.43%"}
{"smiles": "CCOC12CC(C)(C)CC(C)(CC3=C1C(=O)CC(C)(C)C3)C2", "note": "(stereo not drawn)", "inhibition": "2.34%"}
{"smiles": "O=C(NC(=S)Nc1ncccn1)c1ccccc1Br", "inhibition": "-6.82%"}
{"smiles": "CCOC(=O)c1ccc(NC(=O)c2cc(=O)[nH]c3ccccc23)cc1", "inhibition": "-7.83%"}
{"smiles": "Cc1ccc(-c2csc(-c3cc(C)on3)n2)cc1", "inhibition": "-0.04%"}
{"smiles": "Cc1cc(NC(=O)COc2ccccc2C#N)no1", "inhibition": "-1.79%"}
{"smiles": "CSc1nc2nc(-c3cccc(C(F)(F)F)c3)ccn2n1", "inhibition": "-7.13%"}
{"smiles": "COc1ccc(NC(=O)CCCNC(=O)Cn2cnc3sc4c(c3c2=O)CCCC4)cc1OC", "inhibition": "3.69%"}
{"smiles": "Cc1ccc(Cl)c(OCC(=O)N2CCc3ccccc3C2)c1", "inhibition": "2.04%"}
{"smiles": "Cc1cc(C)c2nc3nc(C)cc(C)c3c(N)c2c1", "inhibition": "-3.32%"}
{"smiles": "Cn1nccc1NC(=O)Nc1ccc(OC(F)(F)F)cc1", "inhibition": "8.73%"}
{"smiles": "Cc1ccccc1CC1(CO)CCCN(Cc2ccc3c(c2)OCCO3)C1", "note": "(stereo not drawn)", "inhibition": "3.22%"}
{"smiles": "CC(=O)c1c(C)n(-c2ccc(N(C)C)cc2)c2ccc(OCC(N)=O)cc12", "inhibition": "26.2% (active)"}
{"smiles": "CCCOc1ccc(CN(CCO)CCO)cc1C(=O)OC", "inhibition": "1.19%"}
{"smiles": "O=C(Nc1ccc(OC(F)(F)F)cc1)c1ccc2c(c1)no[n+]2[O-]", "inhibition": "32% (active)"}
{"smiles": "O=C(NCCc1ccccn1)c1nc(Cn2cc([N+](=O)[O-])cn2)no1", "inhibition": "-4.02%"}
{"smiles": "CN=C1C=C/C(=N/N=c2\\ccn(O)cc2C)C=C1C", "inhibition": "-11%"}
{"smiles": "CC1C(c2ccccc2)=[N+]([O-])C2(CCCC2)N1O", "note": "(stereo not drawn)", "inhibition": "-10.2%"}
{"smiles": "O=C(Nc1ccccc1C(=O)N1CCOCC1)c1ccc(Cl)cc1", "inhibition": "-4.46%"}
{"smiles": "CCc1ccc2nc3sc(C(=O)Nc4nnc(CC)s4)c(N)c3cc2c1", "inhibition": "65.8% (active)"}
{"smiles": "COc1cc(OC)cc(C(=O)NNC(=O)CCOc2ccccc2OC)c1", "inhibition": "-2.05%"}
{"smiles": "Cc1ccc(-c2ccnc3nc(Sc4ncc(C(F)(F)F)cc4Cl)nn23)cc1", "inhibition": "-0.19%"}
{"smiles": "COc1ccc(NS(=O)(=O)c2cc(C(=O)Nc3ccccc3C(=O)O)ccc2C)cc1", "inhibition": "-3.94%"}
{"smiles": "Cc1cc(C)cc(NC(=S)NCc2ccc(F)cc2)c1", "inhibition": "7.45%"}
{"smiles": "CCOC(=O)c1c(C)[nH]c(C2=NNC(=NC(C)COC)SC2)c1C", "note": "(stereo not drawn)", "inhibition": "-7.22%"}
{"smiles": "O=C(CCC1CCCN(Cc2ccc(O)c(Cl)c2)C1)NCc1ccccc1F", "note": "(stereo not drawn)", "inhibition": "-1.64%"}
